Laboratory results: PubChem BioAssay AID382 (SGCOxCompounds, 2006)
Several values for one entry are separate records, joined by “and”; a condition that tells them apart may be missing. Equal entries are not always repeated. Activity calls are given as the source filed them. The rule behind the calls is not given here.

Target: Dual specificity protein kinase CLK1 (Homo sapiens) (UniProt P49759)
Experiment: ligand-induced CLK1 melting temperature shift – biophysical, recombinant human kinase, DSF (AID 382)
Settings: Recombinant CLK1, thermal shift (DSF), at 10 µM, protein 2 µM, buffer 10 mM HEPES, NaCl 150 mM, active compounds read high

Dual specificity protein kinase CLK1 (Homo sapiens), sequence (P49759 whole entry, looked up): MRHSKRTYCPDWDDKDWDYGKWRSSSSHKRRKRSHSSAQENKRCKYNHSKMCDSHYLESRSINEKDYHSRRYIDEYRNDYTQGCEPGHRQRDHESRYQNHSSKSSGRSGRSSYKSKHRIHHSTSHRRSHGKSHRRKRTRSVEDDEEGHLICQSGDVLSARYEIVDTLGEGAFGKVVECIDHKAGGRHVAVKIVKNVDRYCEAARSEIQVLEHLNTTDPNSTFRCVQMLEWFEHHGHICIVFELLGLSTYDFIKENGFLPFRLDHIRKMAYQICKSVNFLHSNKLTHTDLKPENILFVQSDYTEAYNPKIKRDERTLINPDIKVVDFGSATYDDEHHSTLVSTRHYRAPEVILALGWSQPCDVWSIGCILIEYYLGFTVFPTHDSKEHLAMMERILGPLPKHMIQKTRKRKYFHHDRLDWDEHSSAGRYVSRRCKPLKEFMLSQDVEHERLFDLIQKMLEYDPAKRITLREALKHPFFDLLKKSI

Tm shift, active:
O=Nc1c(-c2c(O)[nH]c3ccccc23)[nH]c2ccccc12 3.59 Celsius, O=c1c(O)c(-c2ccc(O)c(O)c2)oc2cc(O)cc(O)c12 8.34 Celsius and 6.74 Celsius, CC1N=C2SC=CN2C(=O)C1CCN1CCC(=C(c2ccccc2)c2ccc(F)cc2)CC1 (stereo not drawn) 6.74 Celsius, O=c1c(O)c(-c2ccc(O)cc2)oc2cc(O)cc(O)c12 5.97 Celsius, COc1cc(C2Oc3cc(O)cc(O)c3C(=O)C2=O)ccc1O (stereo not drawn) 6.14 Celsius, COc1cc2ncnc(Nc3cccc(O)c3)c2cc1OC 4.15 Celsius, COC(=O)c1cnc2oc3ccc(O)cc3c2c1-c1ccccc1 6.11 Celsius, O=c1cc(-c2ccc(O)cc2)oc2cc(O)cc(O)c12 5.94 Celsius, Cc1cc(O)c2c(c1)C(=O)c1cc(O)cc(O)c1C2=O 3.11 Celsius, CC(C)n1cnc2c(Nc3cccc(Cl)c3)nc(NCCO)nc21 5.26 Celsius, COc1cc(/C=C/C(=O)CC(=O)/C=C/c2ccc(O)c(OC)c2)ccc1O 9.16 Celsius, CN(C)CCCn1cc(C2=C(c3c[nH]c4ccccc34)C(=O)NC2=O)c2ccccc21 6.98 Celsius, Cc1c(O)cc(O)c2c1OC(c1ccc(O)c(O)c1)C(=O)C2=O (stereo not drawn) 4.98 Celsius, NCCCn1cc(C2=C(c3c[nH]c4ccccc34)C(=O)NC2=O)c2ccccc21 8.48 Celsius, O=C1c2ccccc2-c2n[nH]c3cccc1c23 4.9 Celsius

Same assay, conditions: Recombinant CLK1, thermal shift (DSF), at 10 µM, protein 2 µM, buffer 10 mM HEPES, pH 7.5, NaCl 150 mM, with 50 µM L-Arg/L-Glu (1:1), active compounds read high

Tm shift, active:
COC(=O)c1ccc(-c2cnc3ccc(NC4CCOCC4)nn23)cc1 4.3 Celsius, COc1cccc(-c2cnn3ccc(Nc4cccc(Cl)c4)nc23)c1 6 Celsius, Nc1ccc(-c2cnc3ccc(NC4CCOCC4)nn23)cc1 4.8 Celsius, NS(=O)(=O)c1ccc(Nc2nc(OCC3CCCCC3)c3[nH]cnc3n2)cc1 3.9 Celsius, CC(C)[C@@H](CO)Nc1ccc2ncc(-c3cccc(OC(F)(F)F)c3)n2n1 4.6 Celsius, Cc1cc(Nc2nc(-c3ccccc3)nc3ccccc23)n[nH]1 5.8 Celsius, Oc1cccc(-c2cnc3ccc(NCC4CC4)nn23)c1 3.9 Celsius, O=C1NCc2c1c1c3ccccc3[nH]c1c1[nH]c3ccccc3c21 3.1 Celsius, CCC(CO)Nc1ccc2ncc(-c3cccc(OC(F)(F)F)c3)n2n1 (stereo not drawn) 5.3 Celsius, COc1cncc(-c2cnc3ccc(NC4CCOCC4)nn23)c1 3.2 Celsius, Fc1cccc(-c2cnc3ccc(NC4CCOCC4)nn23)c1 4.5 Celsius, OCC(O)CCO/N=C1/C(c2c(O)[nH]c3ccccc23)=Nc2ccccc21 (stereo not drawn) 7.7 Celsius, CC(C)[C@@H](CO)Nc1ccc2ncc(-c3cccc(O)c3)n2n1 4.2 Celsius
